# An excerpt weighted towards active compounds, which were near 0.44% of everything screened.
# LMNA splice mod: modulators of lamin A splicing. HeLa LMNA splicing GFP/RFP minigene ratio, 48 h. Potency, µM (doses to about 46.1 µM), without a hit: at the top dose ratio change, negative = inhibition, actives largely listed as inhibitors. 200,000 compounds, 0.01% hits; active = well fitted inhibition curve with a large enough effect in the signal ratio, with a control signal flat, not every such curve was filed as active; inconclusive = small, poorly fitted or top-dose-only effect, or effect the other way, or a change in a side signal; the % refers to the signal ratio; note: % is set by controls: 0 for no effect and ±100 for the full control effect
#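 Read-out is the ratio of GFP to DsRed2 object intensity, acquired by 488 nm laser-scanning cytometry on HeLa lamin A-EGFP minigene reporter cells. Compound incubation 48 hrs at 37 °C in Opti-MEM with 2% FBS; DMSO 0.5% final.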
# Tb PFK inh-1: T. brucei PFK enzyme inhibition | O15648 | T. brucei PFK, ADP-Glo luminescence | Potency, µM (series often up to 57.5 µM), for the others: at the highest dose activity, negative = inhibition, actives largely listed as inhibitors | 330,000 compounds, 0.17% hits | AID 485367;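 note: 0% = uninhibited 1x PFK enzyme wells and -100% = no-enzyme wells; nearly all actives have a fitted effect of over 60% in size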
#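 Compounds were pin-transferred as a titration series up to 57 uM into substrate buffer (0.5 mM F6P, 0.1 mM ATP, pH 8.0), then 1.25 nM PFK was added and reactions ran 45 min before ADP-Glo detection.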
# Rango complex inh: inhibitors of Rango-importin beta complex formation; Q14974; Rango CFP/YFP FRET sensor + importin beta, 45 min; Potency, µM (doses to about 92.2 µM), for inactives: at the top dose inhibition of complex formation; 340,000 compounds, 0.031% hits; AID 540263; calls by dose curve;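 note: 0% = DMSO wells and 100% = buffer wells lacking importin beta; nearly all actives have a fitted effect of over 15% in size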
#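 FRET biosensor Rango (snurportin 1 IBB between N-terminal EYFP and C-terminal Cerulean), 50 nM in PBS/1 mM DTT/0.02% Tween-20/0.1% BSA, preincubated 5 min RT with compound; 0.125 microM importin beta added, 45 min RT, CFP/YFP FRET ratio read.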
# KinaseGlo FLuc: Kinase-Glo luciferase inhibition (counter-screen). Kinase-Glo luciferase, ATP luminescence, 8 min. Potency, µM (top dose mostly 38.3 µM), for inactives: at the top dose activity change, negative = inhibition, hits mostly inhibitors. 200,000 compounds, 0.28% hits. AID 1379; note: % is set by controls: 0 for no effect and ±100 for the full control effect; nearly all actives have a fitted effect of over 60% in size
#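 Inhibition of Kinase-Glo luciferase light generation was assessed at 10 uM ATP in pH 7.2 imidazole buffer, with luminescence measured after eight minutes at ambient temperature.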
# Rango release inh: prevents RanGTP from dissociating the Rango-importin beta complex; Biochemical FRET Rango-importin beta, RanGTP-induced dissociation; Potency, µM (highest dose often 46.1 µM), for the others: at the highest dose activity change, negative = inhibition; 340,000 compounds, 0.071% hits; calls by dose curve; note: % of control where 0% means no effect; nearly all actives have a fitted effect of over 45% in size
#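 Quantitative HTS using a FRET biosensor: 0.1 uM Rango, 0.25 uM importin beta, 0.6 uM Ran, 2 mM GTP, 0.2 uM RCC1 final, PBS with DTT, Tween-20 and BSA. Post-read taken 45 min after Ran addition.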
# Chronic BCR inh: inhibitors of chronic active B-cell receptor signaling; ABC-DLBCL IkBa-CBG/CBR reporter, luminescence ratio, 4 h; Potency, µM (series often up to 46.1 µM), without a hit: at the highest dose activity change, negative = inhibition, hits mostly inhibitors; 340,000 compounds, 0.05% hits; AID 493014; active = well fitted inhibition curve with a large enough effect in the signal ratio, with a control signal flat, not every such curve was filed as active; inconclusive = small, poorly fitted or top-dose-only effect, or effect the other way, or a change in a side signal; the % refers to the signal ratio;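 note: plate controls were basal doxycycline-induced cells for no effect and cells given 10 µM MG132 for full effect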
#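 Compounds up to 46 uM were incubated four hours with TMD8 cells whose green CBG68 luciferase is fused to IkappaBalpha; red CBR luminescence normalised the signal, and concentration-effect curves were fitted to fusion, red and ratio data.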
# TbPFK ATP: inhibits T. brucei PFK measured by ATP depletion; shares compounds with Tb PFK inh-1; Potency, µM (doses to about 57.5 µM), for the others: at the highest dose inhibition; Tb PFK enzyme, ATP depletion, Kinase-Glo Plus luminescence; AID 504636; 1,100 compounds, 47% hits; calls by dose curve; note: nearly all actives have a fitted effect of over 60% in size
# Tb PFK inh-2: T. brucei PFK enzyme inhibition, hit validation; purified T. brucei PFK, ADP-Glo luminescence, 45 min; Potency, µM (highest dose often 57.5 µM), for the others: at the top dose activity change, negative = inhibition, most hits filed as inhibitors; 1,100 compounds, 41% hits; AID 504637; shares compounds with Tb PFK inh-1;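 note: plate controls were full PFK enzyme control for no effect and no enzyme control for full effect; nearly all actives have a fitted effect of over 60% in size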
# The depositor's hits bear a star; ? = inconclusive; nt = no result given; [ ] = another dose, or the depositor's remark. Unless noted, calls come from the whole dose curve; as a rule, active = well fitted curve in the direction sought with a large enough effect; inconclusive = small, poorly fitted or top-dose-only effect, or another doubt; inactive = no such curve, though single readings can be large; an effect the other way counts as inactive or inconclusive. Potency is the fitted concentration of half-maximal effect.
SMILES,LMNA splice mod,Tb PFK inh-1,Rango complex inh,KinaseGlo FLuc,Rango release inh,Chronic BCR inh,TbPFK ATP,Tb PFK inh-2
Cc1cc(NC(=O)COC(=O)CSCc2ccc(Cl)c(Cl)c2)no1,4%,?,1%,-1%,-6%,?,?,?
Cc1ccc(C(=O)NCc2ccc(Cl)c(Cl)c2)o1,?,11µM*,0%,12%,0%,0%,6.7µM*,24µM*
O=C(O)CNC(=O)c1ccc([As](=O)(O)O)cc1,nt,nt,nt,-4%[7.66 µM],nt,nt,nt,nt
COc1cccc(C(=O)C2CN(C)CC2c2ccc(Cl)cc2)c1 (centres undefined),?,3%,-3%,2%,-2%,0%,nt,nt
Cc1noc(NS(=O)(=O)c2ccc(NC(=O)COc3ccc(Cl)cc3Cl)cc2)c1C,-2%,12µM*,1%,4%,-17%,-1%,5.4µM*,12µM*
COc1ccc(NC(=O)CN(C)C(=O)c2cc3c(s2)CCC3)cc1,nt,?,-4%,nt,-1%,?,?,?
Cc1onc(-c2ccccc2Cl)c1C(=O)NCc1ccc2c(c1)cc(C)n2C,nt,2%,0%,nt,?,-7%,nt,nt
Clc1ccc(COc2ccccn2)cc1Cl,10%,17µM*,0%,-3%,-8%,-22%,12µM*,27µM*
O=c1c2ccccc2sn1-c1ccc(F)cc1,nt,3.4µM*,?,nt,20%,?,16%,?
N#Cc1ccc(OCC(=O)Nc2cccc(S(=O)(=O)NC3=NCCCCC3)c2)cc1,nt,6µM*,?,nt,-22%,8%,3.8µM*,6µM*
COc1ccc(/C=N/NC(=O)c2cccnc2)cc1COc1ccc([N+](=O)[O-])cc1,nt,-3%,-3%,nt,-2%,?,nt,nt
c1csc(-c2nnc(Cc3cccc4ccccc34)o2)c1,?,-5%,3%,1%,0%,-5%,nt,nt
O=C(Cc1cccc2ccccc12)Nc1cc(C(=O)O)cc(C(=O)O)c1,nt,8.5µM*,1%,nt,-12%,-1%,1.9µM*,?
CNC(C)C(O)c1ccccc1 (centres undefined),nt,nt,nt,-6%,nt,nt,nt,nt
COC(=O)COc1ccc(Cl)cc1Cl,4%,nt,nt,-1%,nt,nt,nt,nt
Cc1cc(NC(=O)CCl)no1,23%[46 µM],0%,?,0%,-7%,?,nt,nt
N#Cc1nc(-c2cccc3ccccc23)oc1NCC#CCOC(=O)c1cccs1,nt,21µM*,nt,nt,nt,-27%,8.5µM*,27µM*
O=C(O[C@@H]1OC2COC(=O)c3cc(O)c(O)c(O)c3-c3c(cc(O)c(O)c3O)C(=O)O[C@@H]([C@H]1O)[C@@H]2O)c1cc(O)c(O)c(O)c1,?,2.1µM*,?,0%,-3%,14%,0.067µM*,0.085µM*
Oc1cc2c(cc1O)[C@H]1c3ccc(O)c(O)c3OC[C@@]1(O)C2,nt,?,-1%,0%,-7%,?,?,?
C[C@]12CC[C@@H]3c4ccc(O)c(O)c4CC[C@H]3[C@@H]1CC[C@@H]2O,?,13µM*,0%,nt,1%,?,7.6µM*,13µM*

# High-throughput results from PubChem BioAssay.
